From PubChem BioAssay AID1159580 (chemical genetic matrix, 2015)
“And” between values parts separate entries of the source, which are not always exact repeats. Equal values may be shown once. About 2,000 (36%) of roughly 5,500 compounds were called active. Not shown: some 18% with an inconclusive outcome. Rule as the data show it: active = normalized growth mostly below about 0.91 (no sharp cut-off); inconclusive = no clear call, values can overlap the other calls; inactive = mostly above about 0.92. Some of the results follow.

Experiment: chemical genetic growth profiling, strain panel (AID 1159580);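 also: tested at 20 µM; growth read once vehicle control cultures reached saturation at 30 °C; 1 = growth at the plate median or of vehicle wells; lower values mean less growth of the strain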
Conditions: S. cerevisiae deletion strains, growth OD

Measured: normalized growth

C[C@H](N)[C@H](O)c1cccc(O)c1
inactive: locus YAL021C, strain ccr4, stronger effect = lower value 1 | locus YAL026C, strain drs2, stronger effect = lower value 1.01 | locus YAL030W, strain snc1, stronger effect = lower value 1 | locus YBL061C, strain skt5, stronger effect = lower value 1.01 | locus YBR009C, strain hhf1, stronger effect = lower value 1.02 | locus YBR021W, strain FUR4, stronger effect = lower value 1.04 | locus YBR023C, strain chs3, stronger effect = lower value 1.02 | locus YBR171W, strain sec66, stronger effect = lower value 1.02 | locus YBR229C, strain ROT2, stronger effect = lower value 0.992 | locus YBR231C, strain swc5, stronger effect = lower value 1 | locus YBR279W, strain paf1, stronger effect = lower value 1.01 | locus YCL011C, strain gbp2, stronger effect = lower value 1 | locus YCL016C, strain dcc1, stronger effect = lower value 1.02 | locus YCL029C, strain bik1, stronger effect = lower value 0.985 | locus YCL061C, strain MRC1, stronger effect = lower value 1.01 | locus YCL069W, strain vba3, stronger effect = lower value 0.994 | locus YCR088W, strain abp1, stronger effect = lower value 1 | locus YDL005C, strain med2, stronger effect = lower value 1.01 | locus YDL035C, strain GPR1, stronger effect = lower value 0.983 | locus YDL040C, strain nat1, stronger effect = lower value 1 | locus YDL074C, strain BRE1, stronger effect = lower value 1.04 | locus YDL101C, strain DUN1, stronger effect = lower value 0.997 | locus YDL185W, strain tfp1, stronger effect = lower value 0.957 | locus YDL192W, strain arf1, stronger effect = lower value 0.99 | locus YDR001C, strain nth1, stronger effect = lower value 0.999 | locus YDR069C, strain doa4, stronger effect = lower value 1.01 | locus YDR101C, strain arx1, stronger effect = lower value 1 | locus YDR137W, strain rgp1, stronger effect = lower value 1.03 | locus YDR150W, strain NUM1, stronger effect = lower value 0.981 | locus YDR159W, strain sac3, stronger effect = lower value 1.03 | locus YDR162C, strain NBP2, stronger effect = lower value 0.986 | locus YDR195W, strain ref2 1 | locus YDR297W, strain sur2, stronger effect = lower value 1 | locus YDR318W, strain mcm21, stronger effect = lower value 0.997 | locus YDR334W, strain swr1, stronger effect = lower value 0.999 | locus YDR335W, strain msn5, stronger effect = lower value 0.994 | locus YDR388W, stronger effect = lower value 0.987 | locus YDR392W, strain spt3, stronger effect = lower value 1.02 | locus YDR502C, strain sam2, stronger effect = lower value 1 | locus YEL003W, strain gim4, stronger effect = lower value 1.01 | locus YEL037C, strain rad23, stronger effect = lower value 1 | locus YEL061C, strain CIN8 (second series), stronger effect = lower value 0.992 | locus YEL061C, strain CIN8, stronger effect = lower value 0.988 | locus YER015W, strain faa2, stronger effect = lower value 1.01 | locus YER016W, strain bim1, stronger effect = lower value 1.01 | locus YER110C, stronger effect = lower value 0.973 | locus YER111C, strain swi4, stronger effect = lower value 1 | locus YER155C, strain BEM2 (second series), stronger effect = lower value 0.995 | locus YER155C, strain BEM2, stronger effect = lower value 1.01 | locus YER167W, strain BCK2, stronger effect = lower value 0.989 | locus YFR010W, strain ubp6, stronger effect = lower value 1.01 | locus YGL078C, strain dbp3, stronger effect = lower value 0.995 | locus YGL086W, strain mad1, stronger effect = lower value 1.01 | locus YGL167C, strain pmr1, stronger effect = lower value 1.02 | locus YGL173C, strain kem1, stronger effect = lower value 1.01 | locus YGL227W, strain vid30, stronger effect = lower value 1 | locus YGL240W, strain doc1, stronger effect = lower value 1.01 | locus YGL248W, strain PDE1, stronger effect = lower value 1.02 | locus YGL253W, strain hxk2, stronger effect = lower value 1.01 | locus YGR078C, strain PAC10, stronger effect = lower value 1.01 | locus YGR135W, strain pre9, stronger effect = lower value 0.942 | locus YGR252W, strain gcn5, stronger effect = lower value 1.04 | locus YHR013C, strain ard1, stronger effect = lower value 1.02 | locus YHR027C, strain rpn1, stronger effect = lower value 1.02 | locus YHR030C, strain SLT2, stronger effect = lower value 0.979 and 1.02 | locus YHR079C, strain IRE1 (second series), stronger effect = lower value 0.999 | locus YHR079C, strain IRE1, stronger effect = lower value 1.02 | locus YHR094C, strain hxt1, stronger effect = lower value 0.979 | locus YHR129C, strain ARP1, stronger effect = lower value 0.997 | locus YHR142W, strain chs7, stronger effect = lower value 1 | locus YHR200W, strain rpn10, stronger effect = lower value 0.987 | locus YIL066C, strain RNR3, stronger effect = lower value 1 | locus YIL073C, strain SPO22, stronger effect = lower value 0.828 | locus YIL125W, strain kgd1, stronger effect = lower value 0.988 | locus YIR030C, strain dcg1, stronger effect = lower value 0.982 | locus YJL092W, strain hpr5, stronger effect = lower value 1.01 | locus YJL095W, strain BCK1 (second series), stronger effect = lower value 1.01 | locus YJL095W, strain BCK1, stronger effect = lower value 1.01 and 1.04 | locus YJL115W, strain asf1, stronger effect = lower value 1.01 | locus YJL129C, strain trk1, stronger effect = lower value 0.995 | locus YJL134W, strain LCB3, stronger effect = lower value 0.985 | locus YJL154C, strain vps35, stronger effect = lower value 0.997 | locus YJL164C, strain tpk1, stronger effect = lower value 1.01 | locus YJL166W, strain qcr8, stronger effect = lower value 1 | locus YJL168C, strain set2, stronger effect = lower value 0.999 | locus YJL187C, strain SWE1 (second series), stronger effect = lower value 0.996 | locus YJL187C, strain SWE1, stronger effect = lower value 1.01 | locus YJR043C, strain POL32, stronger effect = lower value 1.04 | locus YJR066W, strain TOR1, stronger effect = lower value 0.991 | locus YKL009W, strain mrt4, stronger effect = lower value 0.987 | locus YKL068W, stronger effect = lower value 0.977 | locus YKL085W, strain MDH1 (second series), stronger effect = lower value 0.984 | locus YKL085W, strain MDH1, stronger effect = lower value 0.984 | locus YKL160W, strain elf1, stronger effect = lower value 1 | locus YKR001C, strain vps1, stronger effect = lower value 0.998 | locus YKR026C, strain gcn3, stronger effect = lower value 1.01 | locus YKR091W, strain srl3, stronger effect = lower value 0.998 | locus YLL001W, strain dnm1, stronger effect = lower value 1.01 | locus YLL026W, stronger effect = lower value 1 | locus YLL041C, strain sdh2, stronger effect = lower value 1.01 | locus YLR027C, strain aat2, stronger effect = lower value 1.01 | locus YLR039C, strain RIC1, stronger effect = lower value 0.968 | locus YLR058C, strain SHM2, stronger effect = lower value 0.983 | locus YLR102C, strain apc9, stronger effect = lower value 0.993 | locus YLR113W, strain HOG1, stronger effect = lower value 1.07 | locus YLR221C, strain rsa3, stronger effect = lower value 1.01 | locus YLR258W, strain gsy2, stronger effect = lower value 1 | locus YLR262C, strain YPT6 (second series), stronger effect = lower value 1.03 | locus YLR262C, strain YPT6, stronger effect = lower value 0.963 | locus YLR268W, strain sec22, stronger effect = lower value 1.01 | locus YLR320W, strain mms22, stronger effect = lower value 1.02 | locus YLR330W, strain CHS5, stronger effect = lower value 0.985 | locus YLR342W, strain FKS1 (second series), stronger effect = lower value 0.98 | locus YLR342W, strain FKS1, stronger effect = lower value 1.01 | locus YLR357W, strain rsc2, stronger effect = lower value 0.993 | locus YLR370C, strain arc18, stronger effect = lower value 1.01 | locus YLR371W, strain rom2, stronger effect = lower value 1 | locus YLR384C, strain iki3, stronger effect = lower value 1.01 | locus YLR418C, strain cdc73, stronger effect = lower value 0.983 | locus YML016C, strain PPZ1, stronger effect = lower value 0.995 | locus YML032C, strain rad52, stronger effect = lower value 1.01 | locus YML120C, strain ndi1, stronger effect = lower value 1.01 | locus YML124C, strain tub3, stronger effect = lower value 0.991 | locus YMR058W, strain fet3, stronger effect = lower value 1 | locus YMR078C, strain ctf18, stronger effect = lower value 0.985 | locus YMR125W, strain sto1, stronger effect = lower value 1 | locus YMR129W, stronger effect = lower value 1 | locus YMR205C, strain PFK2, stronger effect = lower value 1.03 | locus YMR223W, strain ubp8, stronger effect = lower value 0.971 | locus YMR231W, strain pep5, stronger effect = lower value 1.02 | locus YMR263W, strain SAP30, stronger effect = lower value 0.995 | locus YMR307W, strain GAS1, stronger effect = lower value 1 | locus YNL067W, strain RPL9B, stronger effect = lower value 1.02 | locus YNL071W, strain lat1, stronger effect = lower value 0.997 | locus YNL153C, strain GIM3, stronger effect = lower value 1.04 | locus YNL183C, strain NPR1, stronger effect = lower value 0.989 | locus YNL209W, strain ssb2, stronger effect = lower value 1.01 | locus YNL233W, strain BNI4, stronger effect = lower value 1.05 | locus YNL248C, strain rpa49, stronger effect = lower value 1.01 | locus YNL250W, strain rad50, stronger effect = lower value 0.993 | locus YNL271C, strain bni1, stronger effect = lower value 0.997 | locus YNL298W, strain CLA4, stronger effect = lower value 0.993 | locus YNL307C, strain MCK1, stronger effect = lower value 1 | locus YNL322C, strain KRE1 (second series), stronger effect = lower value 1.01 | locus YNR049C, strain mso1, stronger effect = lower value 1.01 | locus YNR052C, strain pop2, stronger effect = lower value 0.993 | locus YOL012C, strain htz1 1.01 | locus YOL147C, strain pex11, stronger effect = lower value 0.978 | locus YOR001W, strain rrp6, stronger effect = lower value 1.01 | locus YOR061W, strain CKA2, stronger effect = lower value 0.996 | locus YOR069W, strain VPS5, stronger effect = lower value 0.985 | locus YOR070C, strain gyp1, stronger effect = lower value 1.01 | locus YOR080W, strain dia2, stronger effect = lower value 1.02 | locus YOR083W, strain WHI5, stronger effect = lower value 1.01 | locus YOR106W, strain vam3, stronger effect = lower value 1.02 | locus YOR136W, strain idh2, stronger effect = lower value 1.01 | locus YOR144C, strain elg1, stronger effect = lower value 0.996 | locus YOR184W, strain ser1, stronger effect = lower value 0.989 | locus YOR231W, strain MKK1, stronger effect = lower value 1.06 | locus YOR265W, strain rbl2, stronger effect = lower value 1.01 | locus YOR270C, strain vph1, stronger effect = lower value 1.01 | locus YOR290C, strain snf2, stronger effect = lower value 1.03 | locus YOR316C, strain cot1, stronger effect = lower value 0.99 | locus YPL051W, strain arl3, stronger effect = lower value 1.01 | locus YPL055C, strain LGE1, stronger effect = lower value 1.06 | locus YPL078C, strain atp4, stronger effect = lower value 1.01 | locus YPL106C, strain sse1, stronger effect = lower value 1.03 | locus YPL240C, strain hsp82, stronger effect = lower value 1.01 | locus YPL256C, strain CLN2, stronger effect = lower value 1.04 | locus YPR119W, strain clb2, stronger effect = lower value 0.995 | locus YPR141C, strain kar3, stronger effect = lower value 0.978 | locus YPR163C, strain tif3, stronger effect = lower value 0.987 | locus YPR167C, strain met16, stronger effect = lower value 1 | strain wtn01, stronger effect = lower value 0.998
